The text below walks through data of PubChem BioAssay (NCATS).

Inconclusive results are not listed. Active and inactive are the calls of the source. The call rests on the fitted dose curve; in most records, active means well fitted inhibition curve with a large enough effect; inconclusive means small, poorly fitted or top-dose-only effect; inactive means flat fitted curve, though single readings scatter. *1 amine or outer side, *2 acyl side, *3 side chain or, on linkers, in order; H or OH if unused. Where a SMILES comes first, the peptide text is derived from it. Bridges are numbered along the chain shown (N, C = ends). X6 = O=C(CCC[*:2])[*:1]
On the % scale 0 is the no-effect control and ±100 the full control effect.

Chain of Glutathione peroxidase 1 (Homo sapiens) (P07203 whole entry, looked up): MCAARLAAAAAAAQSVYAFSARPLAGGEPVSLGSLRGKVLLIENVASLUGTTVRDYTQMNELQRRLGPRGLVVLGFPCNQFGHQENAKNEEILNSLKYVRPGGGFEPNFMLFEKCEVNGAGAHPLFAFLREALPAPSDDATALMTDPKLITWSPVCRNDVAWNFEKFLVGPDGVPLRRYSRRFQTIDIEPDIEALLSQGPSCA

This experiment addresses Glutathione peroxidase 1 (Homo sapiens) (UniProt P07203). Description: Primary qHTS Assay for Inhibitors of Recombinant Selenoprotein Glutathione Peroxidase 1 (GPX1) (AID 1845191). Further: nearly all actives have a fitted effect of over 65% in size. The note with it: recombinant GPX1, GR-coupled NADPH fluorescence, 15 min; series mostly up to 48.8 µM; activity, negative = inhibition: at the top concentration. The method, boiled down: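 GR-coupled assay: compounds preincubated 30 min at room temperature with GPX1, then reaction started with CHP; final 10 nM GPX1, 1 mM GSH, 0.5 mM CHP, 0.5 mM NADPH, 100 nM GR, 0.01% BSA, pH 7.5 Tris buffer. NADPH fluorescence (340/450 nm) read at 0 and 15 min.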
In general terms: In qHTS, concentration-response curves come from the screen itself.
For `C[C@@H]1O[C@@H](O[C@H]2[C@H](O[C@H]3CC[C@@]4(C)C(CC[C@]5(C)C4CC=C4C6CC(C)(C)CC[C@]6(C(=O)O[C@@H]6O[C@H](CO[C@@H]7O[C@H](CO)[C@@H](O[C@@H]8O[C@@H](C)[C@H](O)[C@@H](O)[C@H]8O)[C@H](O)[C@H]7O)[C@@H](O)[C@H](O)[C@H]6O)CC[C@]45C)[C@]3(C)CO)OC[C@H](O)[C@@H]2O)[C@H](O)[C@H](O)[C@H]1O` (stereo partly drawn), the outcome is “inactive [at 9.52 µM]”.

For `C[C@@H]1O[C@@H](O[C@H]2[C@H](O[C@H]3CC[C@@]4(C)C(CC[C@]5(C)C4CC=C4[C@@H]6CC(C)(C)CC[C@]6(C(=O)O)CC[C@]45C)[C@]3(C)CO)OC[C@H](O)[C@@H]2O)[C@H](O)[C@H](O[C@@H]2OC[C@@H](O)[C@H](O)[C@H]2O)[C@H]1O` (stereo partly drawn), the “outcome” value was “inactive [at 15.3 µM]”.

With `CCOC(=O)[C@H](CCc1ccccc1)CC1(C(=O)N[C@H]2CCc3ccccc3N(CC(=O)O)C2=O)CCCC1`, the “activity, negative = inhibition” value was -5.88% (inactive).

Consider `CC(=O)O[C@@H]1[C@H]2[C@@H](OC(=O)c3ccccc3)[C@@H](C)C[C@]2(O)[C@H](OC(C)=O)[C@@]2(C)[C@@H]3CC(C)(C)C(=O)[C@]3(OC(C)=O)C[C@@]12C`, for which the “outcome” value is “inactive [at 15.3 µM]”.

In the case of `C/C=C/C=C/C(CC(=O)O)Nc1ccc(C=O)cc1` (stereo not drawn), the “activity, negative = inhibition” value is -16.9% (inactive).

As to `C/C=C1/[C@H](O[C@@H]2O[C@H](CO)[C@@H](O)[C@H](O)[C@H]2O)OC=C(C(=O)OC)[C@H]1CC(=O)O[C@@H]1O[C@H](CO)[C@@H](O)[C@H](O)[C@H]1O`, the “activity, negative = inhibition” value is -10.5% [at 15.3 µM] (inactive).

For the molecule `CC(C)(O)C1CCC2(C)C3C(O)C4C(C13)C42CO` (stereo not drawn), the “activity, negative = inhibition” value was -0.156% (inactive).

Turning to `COC(=O)C1=CO[C@@H](O[C@@H]2O[C@H](CO[C@@H]3O[C@H](COC(=O)/C=C/c4ccc(O)cc4)[C@@H](O)[C@H](O)[C@H]3O)[C@@H](O)[C@H](O)[C@H]2O)[C@@H]2C(CO)=CC[C@H]12`, the “activity, negative = inhibition” value is 2.15% [at 15.3 µM] (inactive).

With `C/C=C/C1=CC2=C(CO1)C(=O)[C@](C)(O)[C@H](OC(=O)c1c(O)cc(OC)c(O)c1C)C2`, the “activity, negative = inhibition” value was 0.33% [at 27.7 µM] (inactive).

Regarding `Cc1cc(O)c(C(C)C)cc1O[C@@H]1O[C@H](CO)[C@@H](O)[C@H](O)[C@H]1O`, the “activity, negative = inhibition” value was -4.02% [at 27.7 µM] (inactive).

With `CC(C)NC[C@H](O)COc1ccc(CCOCC2CC2)cc1`, the “activity, negative = inhibition” value was 3.09% (inactive).

Turning to `CC1(C)CC[C@]2(C(=O)O)CC[C@]3(C)C(=CCC4[C@@]5(C)CC[C@H](O[C@@H]6O[C@H](C(=O)O)[C@@H](O)[C@H](O)[C@H]6O)C(C)(CO)C5CC[C@]43C)C2C1` (stereo partly drawn), the “activity, negative = inhibition” value is -11.3% [at 15.3 µM] (inactive).

Regarding `C=C1CCC2C(C)(C(=O)O)CC(O)CC2(C)C1CC/C(C)=C/C(=O)O` (stereo not drawn), the “activity, negative = inhibition” value is -5.74% [at 27.7 µM] (inactive).

Regarding `CC12CCC3C(C)(C)C(O)CCC3(C)C1Cc1c(oc(C(=O)O)cc1=O)O2` (stereo not drawn), the “outcome” value is “inactive [at 27.7 µM]”.

As to `OC[C@H]1O[C@@H](Oc2ccc3c(c2)OC[C@H]2c4cc5c(cc4O[C@@H]32)OCO5)[C@H](O)[C@@H](O)[C@@H]1O`, the “outcome” value is “inactive [at 27.7 µM]”.

Consider `C=C[C@H]1[C@H](O[C@@H]2O[C@H](CO[C@@H]3OC[C@](O)(CO)[C@H]3O)[C@@H](O)[C@H](O)[C@H]2O)OC=C2C(=O)OCC[C@H]21`, for which the “activity, negative = inhibition” value is 1.48% [at 27.7 µM] (inactive).

Turning to `CC(=O)OC[C@]1(O)[C@H]2[C@H](OC(=O)CC(C)C)OC=C(CO[C@@H]3O[C@H](CO)[C@@H](O)[C@H](O)[C@H]3O)[C@H]2C[C@@H]1O`, the “outcome” value was “inactive [at 27.7 µM]”.

Consider `Clc1ccc2c(c1)C1=NCCN1c1c(-c3noc(C4CC4)n3)ncn1-2`, for which the result was inactive.

On to `O=C(/C=C/c1ccc(O)c(O)c1)OCc1ccccc1O[C@@H]1O[C@H](CO)[C@@H](O)[C@H](O)[C@H]1O`, for which the “activity, negative = inhibition” value is -4.7% [at 27.7 µM] (inactive).

As to `COCCCNCC1COc2ccccc2O1` (stereo not drawn), the “activity, negative = inhibition” value is 3.84% (inactive).

With `OCc1ccccc1O[C@@H]1O[C@H](CO)[C@@H](O)[C@H](O)[C@H]1O`, the Potency entry was “inactive”.

For `CC(=O)C1CCC2(C)C3=C(CCC12C)C1(C)CCC(=O)C(C)(C)C1CC3` (stereo not drawn), the “activity, negative = inhibition” value was -0.624% [at 27.7 µM] (inactive).

Take `CC1=CC(=O)C2C(C)(C)CC(O)CC2(C)C1CO` (stereo not drawn): the result was inactive.

For `CC[C@H](C)[C@@H]1NC(=O)[C@H](Cc2ccc(OC)cc2)NC(=O)CCCSC[C@@H](C(=O)N2CCC[C@H]2C(=O)N[C@@H](CC(C)C)C(=O)NCC(N)=O)NC(=O)[C@H](CC(N)=O)NC(=O)[C@H](CCC(N)=O)NC1=O` (Y(Me)IQNCPLG-NH2; linker N-5 via X6), the “activity, negative = inhibition” value was -16.8% [at 27.7 µM] (inactive).

On to `CN1C(=O)c2ccccc2NC(=O)[C@]12O[C@@H]2c1cccc(O)c1`, for which the “activity, negative = inhibition” value is -9.12% (inactive).

As to `CCCC1=CC2=C(CO1)C(=O)C(C)(OC(=O)c1c(C)cc(OC)cc1O)C(O)C2` (stereo not drawn), the “activity, negative = inhibition” value is -13% [at 27.7 µM] (inactive).

As for `CC1(C)C(=O)C(C)(C)c2cc(C(=O)Nc3ccc(C(=O)O)cc3)ccc21`, the outcome was inactive.

On to `N#Cc1ccc2[nH]c(O)c(-c3ccc(CN4CCOCC4)cn3)c2c1`, for which the Potency result is “inactive”.

With `COC(=O)CC[C@@H](C)[C@H]1CC[C@H]2[C@@H]3CC(=O)[C@H]4C[C@H](OC(C)=O)CC[C@]4(C)[C@H]3CC[C@]12C`, the “activity, negative = inhibition” value was 2.89% (inactive).

Consider `O=C(O)c1cc(O[C@@H]2O[C@H](CO[C@@H]3OC[C@@H](O)[C@H](O)[C@H]3O)[C@@H](O)[C@H](O)[C@H]2O)c2ccccc2c1O`, for which the “activity, negative = inhibition” value is -20.1% [at 27.7 µM] (inactive).

For the molecule `C=CCc1ccc(O[C@@H]2O[C@H](CO[C@@H]3O[C@H](CO)[C@@H](O)[C@H](O)[C@H]3O)[C@@H](O)[C@H](O)[C@H]2O)c(O)c1`, the “outcome” value was “inactive [at 27.7 µM]”.

As to `C(#Cc1cccc(CN2CCOCC2)c1)CCN1CCCCC1`, the result was inactive.

`C[C@H]1C[C@H]2[C@@H]3CCC4=CC(=O)C=C[C@]4(C)[C@@]3(F)[C@@H](O)C[C@]2(C)[C@@]1(O)C(=O)COP(=O)(O)O`: the “activity, negative = inhibition” value was -16.9% (inactive).

As for `C=CC(C)(O)CC/C=C(\C)C(=O)OCC1OC(OC2CCC3(C)C(CCC4(C)C3CC=C3C5CC(C)(C)C(O)CC5(C(=O)O)CCC34C)C2(C)C)C(O)C(OC2OC(CO)C(O)C(OC3OC(CO)C(O)C(OC4OC(COC5OC(CO)C(O)C(O)C5O)C(O)C(O)C4O)C3O)C2O)C1O` (stereo not drawn), the outcome is “inactive [at 9.52 µM]”.

With `CCC[C@@H]1C[C@@H](C(=O)N[C@@H]([C@H]2O[C@H](SC)[C@H](OP(=O)(O)O)[C@@H](O)[C@H]2O)[C@H](C)Cl)N(C)C1`, the “activity, negative = inhibition” value was -1.07% [at 27.7 µM] (inactive).

Consider `COC(=O)CC1(O)C(=O)Nc2ccccc21` (stereo not drawn), for which the “activity, negative = inhibition” value was -9.24% (inactive).

With `CC12CC34C=CC(=O)C(C)(CCC(=O)O)C3C(CC1C4)O2` (stereo not drawn), the “activity, negative = inhibition” value is 1.14% (inactive).

`CC(=C/C(=O)O)/C=C/[C@]1(O)[C@@]2(C)CO[C@]1(C)C[C@H](O[C@@H]1O[C@H](CO)[C@@H](O)[C@H](O)[C@H]1O)C2`: the “outcome” value is “inactive [at 27.7 µM]”.
